Screening data as filed in PubChem BioAssay.
Only a selection was taken, and hits are over-represented in it overall.
Giardia killer = Small Molecules that selectively kill Giardia lamblia: qHTS. Giardia lamblia trophozoite viability. activity change, % at 7.66 µM, hits read low. 340,000 tested, 0.15% active. AID 540267, 2011; in the data active = activity change below about -80%; inconclusive = between about -30% and that limit;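 also: parasites exposed to compound for two days anaerobically before the ATP read; % is scaled to controls: 0 for no effect and ±100 for the full control effect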
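Trophozoites 100 cells/well + cpd; 48 hrs, 37 deg C, anaerobic. ATPLite 1-Step added, 15-30 min RT, luminescence read (ATP-based viability).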
VP16 counter = VP16 counterscreen qHTS for inhibitors of ROR gamma transcriptional activity; Drosophila S2 Gal4-VP16 UAS-luciferase, luminescence, 20 h; Potency, µM (series often up to 53.6 µM), for inactives: at the top dose activity, negative = inhibition, most hits filed as inhibitors; 310,000 tested, 3.5% active;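 also: Gal4-VP16 expression switched on by copper sulfate through the metallothionein promoter; potency is read from the fitted curve at half-maximal effect; % is scaled to controls: 0 for no effect and ±100 for the full control effect; nearly all actives have a fitted effect of over 50% in size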
Integrin act MD = qHTS for Activators of Integrin-Mediated Alleviation for Muscular Dystrophy. alpha7betagal myoblasts, beta-gal FDG fluorescence, 48 h. Potency, µM (titrated, usually from 38.3 µM), for inactives: top-dose activation, most hits filed as activators. 350,000 tested, 0.064% active. AID 624291, 2012;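 also: potency is read from the fitted curve at half-maximal effect; 100% = response of the positive control SU9516; nearly all actives have a fitted effect of over 60% in size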
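Alpha7betagal+/- myoblasts (passage 13) were plated 16-24 hr, then exposed to compounds (1:260 dilution of DMSO stock) for 48 hours at 37C. After MPER lysis, β-galactosidase reporter activity was read as FDG fluorescence (ex 480/em 540) after 30 minutes.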
ERG-DNA inh = qHTS for Small Molecule Inhibitors of the ERG Ets/DNA interaction. Potency, µM (highest dose often 76.9 µM), without a hit: at the highest dose FP activity, negative = inhibition, most hits filed as inhibitors. fluorescence polarization, His-ERG Ets domain / labelled DNA. Transcriptional regulator ERG (Homo sapiens), P11308. AID 624246, 2012. 370,000 tested, 0.028% active; active = well fitted inhibition curve with a large enough effect in the polarisation, with a control signal flat; inconclusive = small, poorly fitted or top-dose-only effect, or effect the other way, or a change in a side signal; inactive = no such curve, though single readings can be large or run the other way; the % refers to the polarisation;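 also: polarization taken with two DNA probes labelled with fluorescein and Texas red; potency is read from the fitted curve at half-maximal effect; % of control where 0% means no effect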
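His-tagged ERG Ets domain (1 uM in the protein solution; 300mM KCl, 50mM Tris-HCl, 1mM EDTA, 1mM DTT, pH 7.5) received compound, then a probe mix of 5 nM fluorescein-DNA and 100nM Texas-615-DNA. Fluorescence polarization was read for both dyes.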
RORgamma inh = qHTS for inhibitors of ROR gamma transcriptional activity; Drosophila S2 Gal4-RORgamma UAS-luciferase reporter, 20 h; Potency, µM (series often up to 53.6 µM), for inactives: top-dose activity change, negative = inhibition, most hits filed as inhibitors; 310,000 tested, 5.4% active; also: potency is read from the fitted curve at half-maximal effect; % is scaled to controls: 0 for no effect and ±100 for the full control effect; nearly all actives have a fitted effect of over 60% in size
Target sequence (P51450 whole entry, looked up, the tested form may be a part): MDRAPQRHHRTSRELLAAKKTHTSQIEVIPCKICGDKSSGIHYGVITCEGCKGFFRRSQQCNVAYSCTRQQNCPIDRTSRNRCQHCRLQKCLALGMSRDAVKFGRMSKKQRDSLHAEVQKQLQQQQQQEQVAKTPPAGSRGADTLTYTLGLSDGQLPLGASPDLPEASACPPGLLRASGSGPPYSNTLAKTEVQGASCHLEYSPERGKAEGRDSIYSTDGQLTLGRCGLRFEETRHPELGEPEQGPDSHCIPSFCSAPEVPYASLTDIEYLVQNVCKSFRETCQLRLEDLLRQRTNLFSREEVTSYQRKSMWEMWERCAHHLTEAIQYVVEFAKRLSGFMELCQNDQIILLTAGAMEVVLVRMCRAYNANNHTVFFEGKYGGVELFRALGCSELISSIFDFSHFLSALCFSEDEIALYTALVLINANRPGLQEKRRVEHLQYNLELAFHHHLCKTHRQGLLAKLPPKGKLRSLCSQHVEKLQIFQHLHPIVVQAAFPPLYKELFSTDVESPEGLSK
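A Gal4/UAS one-hybrid system in insect cells: metallothionein-promoter Gal4–ROR gamma fusion plus Photinus luciferase reporter. Copper sulfate 700 uM final, 20 hr ambient incubation, luminescent detection after 10 min with reagent.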
The depositor's hits bear a star; ? = inconclusive; . = no result shown; [ ] = remark or other dose. Unless noted, calls follow the shape of the dose curve; as a rule, active = well fitted curve in the direction sought with a large enough effect; inconclusive = small, poorly fitted or top-dose-only effect, or another doubt; inactive = no such curve, though single readings can be large; an effect the other way counts as inactive or inconclusive.

SMILES | Giardia killer | VP16 counter | Integrin act MD | ERG-DNA inh | RORgamma inh
O=C(NNC1=NCCC1)c1cccc(Br)c1 | 5.5 | ? | 13.2% | -2.3% | ?
Cc1cc(C)c(S(=O)(=O)N/N=C/c2ccc([N+](=O)[O-])o2)c(C)c1 | ? | 20µM* | -31.1% | 2.9% | ?
O=C1c2ccc3c4c(ccc(c24)C(=O)N1CCCCO)C(=O)N(CCCCO)C3=O | ? | 1.8%[10 µM] | -58.1% | ? | 8.91µM*
Cc1cccc(NC(=S)NC(=O)CC2CC(C)(C)OC2=O)c1 (centres undefined) | -2.0 | -18.4% | 9.2% | 8.1% | 11.2µM*
CN(Cc1ccc(OCC(O)CN2CCCCC2)cc1)Cc1ccnc2ccccc12 (centres undefined) | 22.5 | 6.31µM* | -56.3% | 9.2% | 7.08µM*
COC(=O)c1ccc(NC(=S)NCCc2ccccc2C)cc1 | 14.4 | 14.1µM* | -24.6% | 4.9% | 12.6µM*
O=C(NC(=S)NCc1ccccc1)c1cccnc1 | -0.8 | ? | -26.5% | -1.1% | 11.2µM*
CC(C)OCCCN1C(=O)c2[nH]nc(-c3ccccc3O)c2C1c1cccc(OCc2ccccc2)c1 (centres undefined) | . | . | . | -0.1% | .
Cc1c(Br)c(=O)oc2c(Br)c(O)ccc12 | -4.4 | 0.8% | 3.1% | -4.2% | 3.2%
Cc1ccc(C(=O)c2c3ccccc3[n+]([O-])n2CCC(N)=O)cc1 | -2.8 | -1.7% | -20.7% | 1.3% | 21.0%
COc1ccccc1-c1cc(-c2cc(Cl)ccc2O)n[nH]1 | -0.8 | -21.7% | -17.4% | -0.9% | -44.8%[10 µM]
Cc1[nH]n(-c2ccccc2)c(=O)c1/C=N/N1C(=O)c2ccc3c4c(ccc(c24)C1=O)CC3 | 10.7 | ? | -6.9% | -12.0% | 10µM*
CC(C)C[C@H](NC(=O)c1[nH]cnc1C(=O)N[C@@H](C)c1ccccc1)C(=O)OCc1ccccc1 | 0.0 | ? | -45.5% | 2.3% | ?
CCC1CCCCN1C(=O)COc1ccc(F)cc1 (centres undefined) | -18.8 | 0.9% | ? | -1.4% | -2.2%
O=C(Nc1nccs1)C(F)(F)C(F)(F)C(F)(F)C(=O)Nc1nccs1 | 22.0 | -1.2% | 44.6% | 0.0% | ?
CCCCc1ccc(NC(=O)Cn2nnc3sc4c(c3c2=O)CCC(C)C4)cc1 (centres undefined) | . | . | . | 2.1% | .
Cc1ccc(CNCCCSc2nc(C)cc(C)n2)cc1 | -9.6 | 2µM* | -52.4% | 7.7% | ?
O=C(Nc1ncc(Br)s1)C(Cc1ccccc1)n1cccc1 (centres undefined) | -7.7 | ? | -3.3% | 4.8% | 12.6µM*
Cc1ccccc1NC(=S)NNc1ncc(C(F)(F)F)cc1Cl | 6.0 | 3.5% | 3.3% | -2.4% | 3.0%
Cc1nn(-c2ccccc2)c2nc(C3CC3)cc(C(=O)Nc3ccccc3F)c12 | . | . | . | 3.0% | .
Oc1ccc(CN2CCCc3ccccc32)c2cccnc12 | 11.3 | 12.6µM* | -21.3% | -24.6% | 7.94µM*
COCCNC(=S)N/N=C(\C)c1cccc(C(F)(F)F)c1 | 3.3 | 5.01µM* | 19.7% | 12.8% | 2.51µM*
CC(C)(C)c1cn(-c2ccccc2)c(=S)[nH]1 | 3.7 | 7.94µM* | -5.7% | 1.9% | 7.08µM*
Cc1cc(C(=O)c2ccccc2)c(NC(=O)CCl)s1 | 7.3 | -99.1% | -54.9% | -0.8% | -11.9%[10 µM]
CCc1cccc(NC(=O)C2CCCN2S(=O)(=O)c2ccc3nc(-c4ccccc4)[nH]c3c2)c1 (centres undefined) | . | . | . | -0.7% | .
Cc1cc(C(=O)N/N=C/c2ccc([N+](=O)[O-])o2)c(C)o1 | -96.8* | ? | -35.5% | 2.3% | -40.5%
O=C(N/N=C/c1cccc2nccnc12)c1ccccc1O | 39.0 | 3.16µM* | -0.3% | 1.3% | 2.51µM*
CC(C)CCNC(=O)C1CCN(C(=O)c2cc3sccc3n2Cc2ccc(Cl)cc2)CC1 | . | . | . | -1.4% | .
